HCV inh = qHTS Assay for Inhibitors of Hepatitis C Virus (HCV); Potency, µM (titrated, usually from 41.8 µM), for the others: at the top dose activity change, negative = inhibition, usual class: inhibitors; actives 3.4% (n = 340,000); Huh7.5.1 HCVcc-Cre infection, luciferase reporter, 44 h
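Luciferase read-out (15 sec integration) after a 15 min room-temperature substrate step quantifies HCVcc-Cre infection. Cells, 1,000 per well, had compound added 4 h post-plating, then virus at ~0.5 moi, and were cultured 44 h.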
LASV entry inh = qHTS for Inhibitors of binding or entry into cells for Lassa Virus; Lassa virus pseudotype entry inhibition, cell reporter; Potency, µM (series often up to 37.9 µM), for inactives: at the top dose activity change, negative = inhibition, most hits filed as inhibitors; actives 1.2% (n = 300,000); AID 540256, 2011; calls by dose curve; tested in HEK293 cells; further: nearly all actives have a fitted effect of over 50% in size
RE007 growth inh = qHTS Assay for Inhibitors of the HIV-1 protein Vpr; S. pombe RE007 Vpr strain, BacTiter-Glo ATP luminescence, 24 h; Potency, µM (top dose mostly 92.2 µM), without a hit: top-dose activity change, negative = less growth, actives largely listed as inhibitors; actives 0.21% (n = 360,000); AID 651644, 2012; active means well fitted falling curve with a large enough effect; inconclusive means small, poorly fitted or top-dose-only effect; inactive means no such curve, though single readings can be large or run the other way; further: nearly all actives have a fitted effect of over 50% in size
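Fission yeast RE007 carrying one integrated HIV-1 vpr copy, seeded at OD 0.01 in PMG+AL medium with 23 nL pinned compound. Grown 24 h at 30 degrees; viability read by BacTiter-Glo luminescence after 5 min.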
FMDV inh = High Throughput Screening for Foot and Mouth Disease Virus Antivirals; actives 1.2% (n = 410,000); FMDV antiviral cell-based qHTS; Potency, µM (series often up to 57.9 µM), without a hit: top-dose activity change, negative = inhibition, hits mostly inhibitors; calls by dose curve; tested in HEK293T cells; further: read-out not given here; nearly all actives have a fitted effect of over 45% in size
Marburg entry inh = qHTS for inhibitors of binding or entry into cells for Marburg Virus; actives 1.8% (n = 300,000); Marburg virus pseudotyped entry inhibition, cell reporter; Potency, µM (titrated, usually from 37.8 µM), without a hit: at the highest dose activity change, negative = inhibition, most hits filed as inhibitors; calls by dose curve; tested in HEK293 cells
Sm TGR block = qHTS Assay for the Inhibitors of Schistosoma Mansoni Peroxiredoxins. Schistosoma mansoni thioredoxin glutathione reductase (TGR), Q962Y6. purified TGR, DTNB reduction, TNB absorbance 405 nm. Potency, µM (highest dose often 114 µM), without a hit: at the highest dose activity change, negative = inhibition, most hits filed as inhibitors. actives 3% (n = 360,000). AID 485364, 2010; further: nearly all actives have a fitted effect of over 60% in size
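First, TGR (20 nM dispensed) and NADPH were mixed with compound. Second, a 15 min room-temperature incubation followed. Third, further NADPH and then DTNB were added to start the reaction. Finally, TNB absorbance was monitored kinetically.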
* hit, by the source's call; ? = inconclusive; nt = no result shown; [ ] = dose if it differs, or a comment. Shown are actives, neighbours in structure and some others; about 7.2% of the full set was active somewhere. Unless noted, the call rests on the fitted dose curve; in most records, active means well fitted curve in the direction sought with a large enough effect; inconclusive means small, poorly fitted or top-dose-only effect, or another doubt; inactive means no such curve, though single readings can be large; an effect the other way counts as inactive or inconclusive. On the % scale 0 is the no-effect control and ±100 the full control effect; potency means the concentration at half of the fitted maximal effect.

SMILES	HCV inh	LASV entry inh	RE007 growth inh	FMDV inh	Marburg entry inh	Sm TGR block
Cc1c(CC(=O)N2CCCCC2)c(=O)oc2cc(O)ccc12	nt	22%[46.1 µM]	nt	16%	11%[46.1 µM]	-2%
CC(CCc1ccccc1)NC(=S)NC(=O)c1ccco1 (stereo unspecified)	-3%	?	13%	-7%	15%[46.1 µM]	?
COc1ccccc1N1CCN(C(=O)CCS(=O)(=O)c2cc(Br)cc3c2N(C(=O)C2CC2)CC3)CC1	nt	-8%[46.1 µM]	nt	-30%	?	-9%
Cc1[nH]c2ccccc2c1/C=C/C(=O)c1ccccc1	?	?	-5%	24%	-32%	-6%
Cc1ccc(N)c(C)c1	-24%	nt	11%	0%	nt	-2%
CCN1C(=S)NC(c2ccccc2)C(C(=O)OC)=C1C (stereo unspecified)	nt	nt	nt	nt	-2%[14.2 µM]	nt
CCOC(=O)C1(CCOc2ccccc2)CCN(Cc2cccc(OCCO)c2)CC1	-23%	-17%	-26%	?	?	18%
COc1ccc(OC)c(C2=Nn3c(nnc3-c3ccncc3)SC2)c1	-22%	?	-2%	-1%	4µM*	nt
Cc1ccc2nc(/C(C#N)=C\c3cc(C)n(-c4cccc([N+](=O)[O-])c4)c3C)[nH]c2c1	2.2µM*	?	-2%	-20%	?	-13%
CCN(CC)CCNC(=O)c1cc2c(s1)-c1ccccc1SC2	11µM*	nt	0%	-8%	nt	-5%
Cc1nc(NCc2ccc3nsnc3c2)sc1-c1ccn(C)n1	nt	nt	nt	16%	nt	nt
COc1ccc2[nH]c(C)c(C(=O)CN3CCOCC3)c2c1	26%	18%	-10%	-27%	1%	45µM*
Cc1nnc(SCC2=C(C(=O)O)N3C(=O)C(NC(=O)c4cc(F)c(F)cc4Cl)C3SC2)s1 (stereo unspecified)	5%	nt	-3%	-13%	nt	16µM*
COC(=O)c1ccc2c(=O)n(Cc3ccc(C(=O)NC(C)C)cc3)c(=S)[nH]c2c1	7.9µM*	?	-4%	25%	?	2%
CC(C)c1cnc2c(c1SCC(=O)Nc1ccccc1C(F)(F)F)c(=O)n(C)c(=O)n2C	nt	-5%[46.1 µM]	nt	-17%	nt	-1%
CCOC(=O)C1NNN2C3CCCCC3C(N3CCN(C4CCCCC4)CC3)NC12 (stereo unspecified)	nt	nt	nt	nt	5%[46.1 µM]	nt
Cn1c2ccccc2c2cc([N+](=O)[O-])ccc21	?	-2%	1%	-3%	-6%	-2%
OCCNCCCCOc1cccc(Br)c1	-20%	?	-4%	-6%	?	-3%
CC(=O)c1ccc(Nc2nc3c(S(=O)(=O)c4ccccc4)nnn3c3ccc(Cl)cc23)cc1	nt	nt	nt	0%	?	0%
CCOC(=O)c1sc2ncn(CC(=O)Nc3ccc(C)cc3Br)c(=O)c2c1C	nt	0%[46.1 µM]	nt	0%	?	-3%
NC(=O)CSc1ncnc2c1nnn2Cc1ccc(F)cc1	-16%	-18%	0%	35µM*	?	-7%
CC(=O)N1CCOc2cc(S(=O)(=O)N(C)Cc3ccccc3)c(Cl)cc21	nt	-11%[46.1 µM]	nt	-13%	nt	-17%
CCN(CC)CCN(C(=O)CCS(=O)(=O)c1ccccc1)c1nc2cc3c(cc2s1)OCO3	2%	?	-10%	-27%	?	8.9µM*
CC(=O)c1cccc(NC(=O)C2CCN(c3nnc(-n4cccc4)s3)CC2)c1	nt	?	nt	1%	nt	-7%
O=C(NCc1cccc(Cl)c1)c1cccn1-c1nnc(N2CCCC2)s1	nt	-14%[46.1 µM]	nt	13%	nt	-1%
SMILES	HCV inh	LASV entry inh	RE007 growth inh	FMDV inh	Marburg entry inh	Sm TGR block
COC(=O)c1ccc(CSc2nnc(SCc3ccc(C(=O)OC)o3)s2)o1	-14%	20%	-7%	?	-1%	?
COc1ccc(C(CNC(=O)c2ccc(OCc3csc(C)n3)cc2)N2CCCC2)cc1 (stereo unspecified)	nt	nt	-6%	-16%	nt	nt
O=C(NCCc1ccccn1)c1cc(-c2ccc(Cl)c(Cl)c2Cl)nc2ccccc12	?	?	8%	40µM*	?	-12%
CC(=O)Nc1ccc(NC(=O)C(Cc2ccccc2)N2Cc3ccccc3C2=O)cc1 (stereo unspecified)	nt	-20%[46.1 µM]	nt	1%	nt	3%
O=C(c1cccs1)N1CCN(C(=O)c2cccs2)C1=S	?	?	-22%	35µM*	?	nt
COC(=O)c1cc(NC(=O)c2nn(C)c3c2COc2ccccc2-3)cc(C(=O)OC)c1	nt	-1%[46.1 µM]	nt	-15%	0%[46.1 µM]	2%
CCc1cc(=O)oc2cc(C)c3c(-c4ccc(F)cc4)coc3c12	nt	4%[46.1 µM]	nt	-18%	13%[46.1 µM]	-1%
Cc1c(-c2ccccc2)c(=O)oc2c(CN3CCOCC3)c(O)ccc12	nt	-8%[46.1 µM]	nt	-5%	nt	4%
COC(=O)[C@](NC(=O)c1ccccc1)(Nc1nc(C)cs1)C(F)(F)F	nt	nt	nt	nt	4%	nt
O=C(Nc1nc2ccccc2s1)C1CCN(S(=O)(=O)c2cc([N+](=O)[O-])ccc2Cl)CC1	?	nt	-10%	35µM*	nt	?
Cc1ccc(-c2ccc(NC(=O)C3C4C=CC(C4)C3C(=O)O)cc2)o1 (stereo unspecified)	-28%	?	?	58%	16%	45µM*
Clc1cccc(Cl)c1Cn1cnc2c(N3CCCCCC3)ncnc21	?	7.3µM*	8%	nt	4.6µM*	-2%
Cc1nnc(C)c2c(C)n(Cc3ccc4c(c3)OCO4)c(C)c12	4.5µM*	-2%	-14%	-22%	-10%	-7%
Cc1ccc2nc(NC(=O)c3cc(=O)c4cc(Cl)ccc4o3)sc2c1	nt	?	nt	2%	-3%[46.1 µM]	4%
CCCC(=O)N1CCN(c2nc3ccc(Cl)cc3s2)CC1	11µM*	nt	-17%	5%	nt	-13%
COc1ccc(CC(=O)Nc2ccc(-c3cn4cccc(C)c4n3)cc2)cc1OC	10µM*	-25%	0%	-30%	?	-10%
CCn1nc(C)c(CNC(=O)c2cc(COc3ccc(C)nc3)on2)c1C	11µM*	?	5%	?	?	-1%
CCOC(=O)c1ccccc1NC1CC(=O)N(c2ccccc2C)C1=O (stereo unspecified)	-5%	11%	-12%	-13%	1%[46.1 µM]	3.5µM*
